Experimental data as given in PubChem BioAssay AID602208 (Johns Hopkins Ion Channel Center, 2012).
Entries with a potency or affinity are not part of this list. Calls of active or inactive are those of the source.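 Rule for the calls: active = average duplicate choline uptake below buffer control mean minus 3 SD, with a fitted dose curve; inactive = the rest.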

These compounds were tested against High affinity choline transporter 1 (Homo sapiens) (UniProt Q9GZV3) (assay: inhibitors of CHT choline uptake, dose response, cell-based, 3H-choline uptake, CHT LV-AA trafficking mutant, CRC (AID 602208)). Settings: HEK293 CHT LV-AA cells.
High affinity choline transporter 1 (Homo sapiens), sequence (Q9GZV3 whole entry, looked up): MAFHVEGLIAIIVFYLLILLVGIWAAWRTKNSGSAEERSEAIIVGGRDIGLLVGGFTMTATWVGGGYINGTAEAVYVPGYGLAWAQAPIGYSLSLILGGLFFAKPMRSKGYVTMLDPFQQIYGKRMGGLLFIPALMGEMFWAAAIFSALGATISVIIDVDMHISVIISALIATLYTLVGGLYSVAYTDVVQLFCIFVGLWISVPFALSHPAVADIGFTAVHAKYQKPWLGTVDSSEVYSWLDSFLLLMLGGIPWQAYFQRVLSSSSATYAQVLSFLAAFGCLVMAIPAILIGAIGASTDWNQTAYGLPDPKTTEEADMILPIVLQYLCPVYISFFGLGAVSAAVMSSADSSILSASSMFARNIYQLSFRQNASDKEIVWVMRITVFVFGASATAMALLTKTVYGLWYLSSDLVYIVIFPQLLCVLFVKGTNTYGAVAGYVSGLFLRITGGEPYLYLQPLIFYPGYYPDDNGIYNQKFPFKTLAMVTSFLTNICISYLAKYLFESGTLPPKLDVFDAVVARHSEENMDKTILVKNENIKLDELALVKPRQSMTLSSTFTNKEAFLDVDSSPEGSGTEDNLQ

outcome, inactive:
Cc1cc(C)c(C(=O)Nc2ccc(S(=O)(=O)Nc3ccccn3)cc2)c(C)c1
CCN(CC)S(=O)(=O)c1cc(C(=O)Nc2nncs2)c(Cl)cc1Cl
CCc1cccc(CC)c1NC(=O)c1cccc(S(=O)(=O)N2CCN(C)CC2)c1
CC1CCCCC1NC(=O)c1cccc(S(=O)(=O)N2CCN(C)CC2)c1 (configuration not stated)
Cc1cc(NS(=O)(=O)c2ccc(NC(=O)c3ccc(Cl)cc3Cl)cc2)no1
Cc1cc(NS(=O)(=O)c2ccc(NC(=O)C(C)Oc3cccc(C)c3C)cc2)nc(C)n1 (configuration not stated)
COc1cc(NS(=O)(=O)c2ccc(NC(=O)c3ccc(Cl)cc3Cl)cc2)ncn1
